Compound in this test: CN[C@@H]1C[C@H]2O[C@@](C)([C@@H]1OC)n1c3ccccc3c3c4c(c5c6ccccc6n2c5c31)C(=O)NC4 [staurosporine]
Briefly: log2 fold change of tryptic peptide abundance, ligand vs vehicle (limited proteolysis) (log2 ratio); higher = more trypsin-susceptible (destabilized). The following applies: ligand concentration: 20 uM; sample: mouse liver crude lysate; replicate design: treated separately.
UniProt Q6PF93, sequence (Q6PF93 whole entry): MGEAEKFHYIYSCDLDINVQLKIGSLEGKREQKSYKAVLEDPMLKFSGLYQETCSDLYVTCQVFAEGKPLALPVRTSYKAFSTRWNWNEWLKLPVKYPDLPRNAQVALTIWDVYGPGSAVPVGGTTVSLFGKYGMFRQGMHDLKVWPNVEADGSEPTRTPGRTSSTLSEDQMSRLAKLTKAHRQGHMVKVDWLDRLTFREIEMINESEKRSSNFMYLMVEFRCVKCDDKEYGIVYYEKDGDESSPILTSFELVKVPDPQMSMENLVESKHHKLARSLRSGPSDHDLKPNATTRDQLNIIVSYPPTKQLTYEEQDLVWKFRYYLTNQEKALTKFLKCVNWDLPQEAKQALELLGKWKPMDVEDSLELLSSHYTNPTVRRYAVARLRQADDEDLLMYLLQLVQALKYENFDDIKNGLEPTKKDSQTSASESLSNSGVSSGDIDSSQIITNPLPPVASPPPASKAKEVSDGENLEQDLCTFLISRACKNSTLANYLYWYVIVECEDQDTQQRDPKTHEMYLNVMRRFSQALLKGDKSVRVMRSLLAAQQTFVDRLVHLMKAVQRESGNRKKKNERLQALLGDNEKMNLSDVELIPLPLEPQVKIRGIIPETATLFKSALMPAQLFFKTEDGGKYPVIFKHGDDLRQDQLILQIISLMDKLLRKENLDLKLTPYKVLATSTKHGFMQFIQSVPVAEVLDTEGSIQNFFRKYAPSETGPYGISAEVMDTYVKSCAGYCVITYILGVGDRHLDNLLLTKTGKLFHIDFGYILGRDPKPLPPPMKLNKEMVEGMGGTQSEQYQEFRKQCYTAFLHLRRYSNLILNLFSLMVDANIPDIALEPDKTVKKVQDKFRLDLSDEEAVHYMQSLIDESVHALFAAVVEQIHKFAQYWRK
UniProt Q9JHU3, sequence (Q9JHU3 whole entry): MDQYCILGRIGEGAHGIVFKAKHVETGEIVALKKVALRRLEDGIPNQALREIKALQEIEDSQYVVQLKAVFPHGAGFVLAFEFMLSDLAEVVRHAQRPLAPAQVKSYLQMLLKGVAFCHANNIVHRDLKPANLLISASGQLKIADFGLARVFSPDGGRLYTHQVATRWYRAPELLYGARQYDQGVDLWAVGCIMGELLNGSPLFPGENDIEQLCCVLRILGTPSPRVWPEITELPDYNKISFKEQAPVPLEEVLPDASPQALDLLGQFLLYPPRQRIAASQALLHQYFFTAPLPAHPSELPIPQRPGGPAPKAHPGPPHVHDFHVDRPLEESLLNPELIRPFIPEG
UniProt P10649, sequence (P10649 whole entry): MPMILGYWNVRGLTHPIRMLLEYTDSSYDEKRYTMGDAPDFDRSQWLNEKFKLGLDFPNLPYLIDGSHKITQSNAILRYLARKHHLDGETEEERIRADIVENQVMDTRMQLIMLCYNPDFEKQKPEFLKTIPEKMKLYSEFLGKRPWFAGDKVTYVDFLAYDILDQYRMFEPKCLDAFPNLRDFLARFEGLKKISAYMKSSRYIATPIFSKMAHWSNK
UniProt Q6P9R2, sequence (Q6P9R2 whole entry): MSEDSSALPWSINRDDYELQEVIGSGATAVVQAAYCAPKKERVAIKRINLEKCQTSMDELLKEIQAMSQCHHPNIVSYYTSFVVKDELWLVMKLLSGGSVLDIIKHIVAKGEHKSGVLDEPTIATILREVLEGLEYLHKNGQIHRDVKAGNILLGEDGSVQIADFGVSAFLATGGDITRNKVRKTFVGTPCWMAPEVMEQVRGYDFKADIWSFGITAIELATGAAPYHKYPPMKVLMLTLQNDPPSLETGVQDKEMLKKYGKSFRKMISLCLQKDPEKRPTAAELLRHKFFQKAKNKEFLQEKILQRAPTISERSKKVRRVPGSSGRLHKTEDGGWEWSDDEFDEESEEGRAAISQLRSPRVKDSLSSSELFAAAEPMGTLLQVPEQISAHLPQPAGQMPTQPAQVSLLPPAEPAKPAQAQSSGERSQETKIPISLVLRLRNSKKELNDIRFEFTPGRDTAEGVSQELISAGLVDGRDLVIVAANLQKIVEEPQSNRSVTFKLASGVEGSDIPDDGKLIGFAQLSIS
UniProt Q62073, sequence (Q62073 whole entry): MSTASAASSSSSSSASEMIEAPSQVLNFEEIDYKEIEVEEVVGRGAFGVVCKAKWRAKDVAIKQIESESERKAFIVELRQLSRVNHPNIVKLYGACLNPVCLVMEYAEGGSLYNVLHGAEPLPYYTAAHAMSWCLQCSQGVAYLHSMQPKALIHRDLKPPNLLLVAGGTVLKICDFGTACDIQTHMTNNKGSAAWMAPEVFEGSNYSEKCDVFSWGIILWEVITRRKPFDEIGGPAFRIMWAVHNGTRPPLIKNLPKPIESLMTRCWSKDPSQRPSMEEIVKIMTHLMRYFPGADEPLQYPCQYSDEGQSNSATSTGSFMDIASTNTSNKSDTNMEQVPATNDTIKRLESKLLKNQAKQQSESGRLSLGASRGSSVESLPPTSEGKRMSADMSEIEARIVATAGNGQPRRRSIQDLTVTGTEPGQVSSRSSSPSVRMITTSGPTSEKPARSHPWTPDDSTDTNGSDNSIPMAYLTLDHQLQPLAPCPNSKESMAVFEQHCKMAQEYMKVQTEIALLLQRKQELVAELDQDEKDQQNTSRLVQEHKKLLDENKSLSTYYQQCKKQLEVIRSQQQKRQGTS
UniProt Q924L1, sequence (Q924L1 whole entry): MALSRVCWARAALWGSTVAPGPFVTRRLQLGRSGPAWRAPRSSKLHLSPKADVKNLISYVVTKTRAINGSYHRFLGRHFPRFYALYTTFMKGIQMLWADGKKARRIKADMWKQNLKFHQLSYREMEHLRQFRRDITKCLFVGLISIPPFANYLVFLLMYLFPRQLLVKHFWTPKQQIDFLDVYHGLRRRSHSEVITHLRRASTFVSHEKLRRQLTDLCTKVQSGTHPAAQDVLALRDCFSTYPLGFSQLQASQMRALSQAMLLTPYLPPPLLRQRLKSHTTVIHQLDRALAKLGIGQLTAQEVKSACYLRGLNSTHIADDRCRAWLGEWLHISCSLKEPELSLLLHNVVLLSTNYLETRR
UniProt Q8C078, sequence (Q8C078 whole entry, looked up): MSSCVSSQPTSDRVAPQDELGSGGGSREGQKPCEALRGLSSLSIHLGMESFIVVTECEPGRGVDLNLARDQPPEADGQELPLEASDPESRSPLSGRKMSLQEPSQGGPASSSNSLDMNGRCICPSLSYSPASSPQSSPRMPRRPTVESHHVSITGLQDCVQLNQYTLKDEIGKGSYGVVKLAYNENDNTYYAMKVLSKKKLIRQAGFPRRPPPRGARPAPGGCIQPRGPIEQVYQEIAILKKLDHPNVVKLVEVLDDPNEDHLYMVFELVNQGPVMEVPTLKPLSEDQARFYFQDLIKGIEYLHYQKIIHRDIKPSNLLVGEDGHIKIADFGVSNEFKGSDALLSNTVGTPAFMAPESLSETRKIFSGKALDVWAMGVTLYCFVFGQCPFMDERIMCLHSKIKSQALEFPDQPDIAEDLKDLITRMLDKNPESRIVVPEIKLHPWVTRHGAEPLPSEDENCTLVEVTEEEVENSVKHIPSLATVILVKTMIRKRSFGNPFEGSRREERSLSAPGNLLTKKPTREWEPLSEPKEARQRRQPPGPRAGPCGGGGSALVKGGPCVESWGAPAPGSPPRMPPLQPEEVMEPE
Consider “UniProt Q924L1 (peptide sequence: NLISYVVTK, peptide start residue: 55)”, for which the log2 fold change came to 0.543.

As for “UniProt P10649 (peptide sequence: YIATPIFSK, peptide start residue: 203)”, the log2 fold change is 0.584. In the case of “UniProt Q9JHU3 (peptide sequence: HVETGEIVALKK, peptide start residue: 23)”, the log2 fold change is -2.31. For “UniProt Q8C078 (peptide sequence: DIKPSNLLVGEDGHIK, peptide start residue: 312)”, the log2 fold change was -3.1. On to “UniProt Q6PF93 (peptide sequence: LQALLGDNEK, peptide start residue: 573)”, for which the log2 fold change is -0.345. With “UniProt Q62073 (peptide sequence: VNHPNIVK, peptide start residue: 84)”, the log2 fold change is -1.73.

On to “UniProt Q6P9R2 (peptide sequence: EVLEGLEYLHK, peptide start residue: 129)”, for which the log2 fold change was -0.823.

For the origin of these results see the supplement of paper PMC12819154, “High-throughput peptide-centric local stability assay extends protein–ligand identification to membrane proteins, tissues and bacteria” (Nature Structural & Molecular Biology, 2025).
